The values below come from PubChem BioAssay AID2796 (The Scripps Research Institute Molecular Screening Center, 2010).

In all, about 320,000 compounds went through this assay and about 8,000 (2.5%) were called active. This is one part of a sample in which actives are shown more often than they occur. Values without a mark were called inactive. Rule as the data show it: active = activation above about 47%; inactive = the rest.

The experiment deals with Aryl hydrocarbon receptor (Homo sapiens) (UniProt P35869). Briefly: AHR activators, primary screen, cell-based, luminescence, luciferase reporter, human (AID 2796).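 Also: 0% = vehicle wells and 100% = reference agonist.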 Conditions: AHR-responsive luciferase reporter cells, at 5 µM, hits give high values. For orientation: In a reporter assay the amount or activity of a reporter protein is the signal.
Chain of Aryl hydrocarbon receptor (Homo sapiens) (P35869 whole entry, looked up): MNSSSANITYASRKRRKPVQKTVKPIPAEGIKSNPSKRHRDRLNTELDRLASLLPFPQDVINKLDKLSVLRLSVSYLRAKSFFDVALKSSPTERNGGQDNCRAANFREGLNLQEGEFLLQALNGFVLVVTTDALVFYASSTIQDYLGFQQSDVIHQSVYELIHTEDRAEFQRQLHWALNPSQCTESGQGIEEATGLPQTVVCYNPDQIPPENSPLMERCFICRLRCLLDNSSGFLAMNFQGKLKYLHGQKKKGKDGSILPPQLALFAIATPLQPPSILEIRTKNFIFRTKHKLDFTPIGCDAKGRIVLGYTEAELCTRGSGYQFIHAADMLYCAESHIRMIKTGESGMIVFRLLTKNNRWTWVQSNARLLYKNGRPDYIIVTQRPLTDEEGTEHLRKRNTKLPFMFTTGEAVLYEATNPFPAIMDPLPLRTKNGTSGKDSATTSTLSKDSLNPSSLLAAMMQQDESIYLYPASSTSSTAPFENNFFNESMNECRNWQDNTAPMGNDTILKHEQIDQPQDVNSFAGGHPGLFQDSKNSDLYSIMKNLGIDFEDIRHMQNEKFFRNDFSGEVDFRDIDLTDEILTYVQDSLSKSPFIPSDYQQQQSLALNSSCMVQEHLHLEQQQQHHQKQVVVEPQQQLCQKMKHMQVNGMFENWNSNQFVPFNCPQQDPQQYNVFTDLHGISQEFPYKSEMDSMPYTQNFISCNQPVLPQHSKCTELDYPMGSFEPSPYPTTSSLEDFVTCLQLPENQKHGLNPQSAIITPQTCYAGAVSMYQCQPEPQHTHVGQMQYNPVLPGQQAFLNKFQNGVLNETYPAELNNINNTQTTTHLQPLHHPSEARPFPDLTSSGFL
Take `COc1cccc(OC)c1C(=O)Nc1ccc(N2CCCCC2)cc1`: the activation was 79.6% (active).

Turning to `C[N+](C)(CCCCCC[N+](C)(C)CCCN1C(=O)c2cccc3cccc(c23)C1=O)CCCN1C(=O)c2cccc3cccc(c23)C1=O`, the activation is 4.39%.

Take `O=S(=O)(NCC1CCCO1)c1cnc(Cl)c(Cl)c1` (centres undefined): the activation was -2.6%.

Consider `O=C(COC(=O)c1ccc([N+](=O)[O-])cc1Cl)NC(=O)c1ccccc1`, for which the activation is 0.29%.

For `CCN(CCCNC(=O)CSc1cc(=O)n(C)c2cc(Cl)ccc12)Cc1ccccc1`, the activation is -0.33%.

Take `CCc1ccccc1NC(=S)N(CCN1CCCCCC1)Cc1ccco1`: the activation is 0.79%.

Turning to `O=C(Nc1ccc(N2C(=O)c3cccc4cccc(c34)C2=O)cc1)c1ccc(N2CCCCC2)c([N+](=O)[O-])c1`, the activation is -0.89%.

For `COc1ccc(-c2csc(NC(=O)COC(=O)c3ccc(Br)o3)n2)cc1`, the activation is 15.7%.

Take `c1ccc2c(CNn3cnnc3)cccc2c1`: the activation was 0.98%.

For `O=C(NCCc1ccc(Cl)cc1Cl)c1cc([N+](=O)[O-])c[nH]c1=O`, the activation is 6.38%.

Consider `O=C(Nc1ccc2sc3ccccc3c(=O)c2c1)c1ccccc1Cl`, for which the activation is 49.1% (active).

Regarding `Cc1nn(-c2ccccc2)c(=O)c2noc(C)c12`, the activation was -0.28%.

Regarding `O=C(Nc1cccc(NC(=O)c2ccccc2[N+](=O)[O-])c1)c1ccccc1Cl`, the activation was 8.43%.

For `Cc1csc(NC(=S)Nc2cccc(Cl)c2)n1`, the activation was 81.2% (active).

For `COc1ccc(C(C(=O)NCc2ccccc2)N(Cc2cccs2)C(=O)c2cnccn2)cc1` (centres undefined), the activation is -1.35%.

With `CC(C(=O)N=Nc1c(O)n(C)c2ccc(Br)cc12)n1cnc2ccccc2c1=O` (centres undefined), the activation was 80% (active).

Regarding `CCN(Cc1nc2ccccc2c(=O)[nH]1)Cc1cc(=O)oc2cc(C)c(C)cc12`, the activation is 0.64%.

For the compound `CC1CCN(C(=S)c2cccc([N+](=O)[O-])c2)CC1`, the activation was -3.58%.

Consider `CC(C)c1ccc(NC(=S)NC2CC3C=CC2C3)cc1` (centres undefined), for which the activation was 7.48%.

As to `O=C(Cn1nc(Cc2cccnc2)c2ccccc2c1=O)NCC1COc2ccccc2O1` (centres undefined), the activation was 0.07%.

Take `COn1c(-c2ccc(Cl)cc2Cl)nc2ncccc21`: the activation was 2.64%.

On to `O=C(COC(=O)COc1ccccc1F)Nc1cccc(S(=O)(=O)N2CCCCC2)c1`, for which the activation was 0.3%.

For the compound `COc1cccc(C2c3[nH]c4ccccc4c3CCN2Cc2cccc(C)n2)c1` (centres undefined), the activation was 17.2%.

Consider `Cc1ccc(/C=N/NC(=O)Cn2nc(C)c(Br)c2C)o1`, for which the activation is 2.15%.

With `O=C(CC1Nc2ccccc2NC1=O)Nc1ccccc1` (centres undefined), the activation is 101% (active).

Regarding `Fc1ccc(CSc2nnc(-c3cc4c(s3)-c3ccccc3CC4)o2)cc1`, the activation was 51.6% (active).

With `COC(=O)c1ccc(C(=O)NC2CC(C)(C)Cc3c2cnn3-c2ccc(F)cc2)nc1` (centres undefined), the activation was -1.69%.

With `CN(Cc1cccc2ncccc12)C(=O)CC1C(=O)NCCN1Cc1ccc(F)cc1` (centres undefined), the activation is -0.17%.

Regarding `Cc1cccc2cc(C#N)c(N3CCCC3)nc12`, the activation was 51.3% (active).

With `O=C(Nc1ccc(C2CC2(Cl)Cl)cc1)c1cccc([N+](=O)[O-])c1` (centres undefined), the activation was 96.3% (active).

`Cc1cc(C)c(/C=C2\C(=O)Nc3ccccc32)[nH]1`: the activation was 47% (active).

`CCC1CCCCN1CCNC(=O)c1[nH]c(C)c(C(C)=O)c1C` (centres undefined): the activation was 1.61%.

Regarding `Cc1ccccc1Nc1nnc(SCC(=O)c2cc3ccccc3o2)s1`, the activation was 26.2%.

Turning to `O=C(c1cc2ccccc2s1)N1CCN(c2ccccn2)CC1`, the activation was 27.8%.

As for `CCC(C)NC(=O)C1CCCN(C(=O)NC2CCCCC2)C1` (centres undefined), the activation is 2.48%.

Turning to `CC(C)(C)Nc1c(N)c(=O)oc2ccccc12`, the activation was -0.9%.

As for `CC(C)N1C(=S)SC(C)(C)C1n1oc(=O)n(-c2ccc(Cl)c(Cl)c2)c1=O` (centres undefined), the activation was 7.15%.

As to `Cc1cccc[n+]1CC(=O)c1ccccc1`, the activation is 1.77%.

In the case of `COc1ccccc1NC(=O)C1=C(C)Nc2ncnn2C1c1ccc(C)o1` (centres undefined), the activation is 13.1%.

As to `N#Cc1ccc(C2N=C(c3ccccc3)NO2)cc1` (centres undefined), the activation was 0.8%.

As for `O=C(Nc1ncc([N+](=O)[O-])s1)C1COc2ccccc2O1` (centres undefined), the activation is 6.36%.

Regarding `CCOc1ccc(N(CC(=O)NCCc2ccc(F)cc2)S(=O)(=O)c2ccccc2)cc1`, the activation was 0.85%.

Consider `Cn1c(NC(=O)c2ccccc2)nc2ccccc21`, for which the activation is 76.5% (active).

For `Cc1cc(Nc2ccc(Cl)cc2)nc(N2CCOCC2)n1`, the activation was 69.5% (active).

For `C[C@H](C(=O)CC(=O)OC(C)(C)C)[C@H](O)c1ccc(C(F)(F)F)cc1`, the activation is 1.94%.

With `CC(=O)Nc1ccc(NC(=O)CCCNC(=O)c2ccc(Cl)cc2)cc1`, the activation is 1.47%.

As to `CCNC(=S)N1CCN(S(=O)(=O)c2ccc(Cl)s2)CC1`, the activation is -1.16%.

Consider `COc1ccc(CCNC(=O)c2nnc(CS(=O)(=O)c3ccccc3)o2)cc1OC`, for which the activation was -2.96%.

For `COc1ccc(Cl)cc1C(=O)NNC(=S)NC1CCCC1`, the activation was 32.1%.

`O=C1/C(=C\Nc2ccccc2)CCN1c1ncccn1`: the activation is 66.5% (active).

Turning to `NC(=O)Nc1ccccc1C(=O)NCCc1ccccc1`, the activation was 109% (active).

As for `O=C1CCN(Cc2ccc([N+](=O)[O-])cc2)CCN1[C@H](CO)Cc1ccccc1`, the activation is 0.87%.

In the case of `CCCCNC(=O)C1(c2ccc(OC)cc2)CCOCC1`, the activation is 0.03%.

`COc1ccc(C(=O)Nc2cc(S(=O)(=O)N3CCCC3)ccc2Cl)cc1`: the activation was 3.58%.

Take `Cn1c(N2CCOCC2)c(C=O)c2ccccc21`: the activation was 1.65%.

`COc1ccc(OCCNC(=O)c2cc(C3CC3)nc3c2cnn3C(C)C)cc1`: the activation was 5.03%.

As to `CCC(c1nnnn1Cc1ccco1)N(CCc1ccccc1)Cc1cc2cccc(C)c2[nH]c1=O` (centres undefined), the activation is 19.4%.

With `COc1ccc(C(=O)Nc2ncc3c(n2)-c2ccccc2CC3)cc1`, the activation is 103% (active).

For the compound `O=C(O)CCCn1cc(NC(=O)COc2cccc(Cl)c2)cn1`, the activation was -1.62%.

In the case of `CCOC(=O)c1cc(S(=O)(=O)NCCc2ccc(OC)c(OC)c2)cn1C`, the activation was 1.77%.

Take `Cc1nc(NC(=O)CN(C)S(=O)(=O)c2ccc(Cl)cc2)sc1C`: the activation is 5.19%.

For the compound `O=C1Nc2ccc(Br)cc2/C1=N/N=C/C1=C(N2CCOCC2)C(=C\c2ccccc2)/CC1`, the activation is 22.3%.

For the compound `CN1CCN(/N=C/c2ccc(-c3ccc([N+](=O)[O-])cc3)o2)CC1`, the activation was 38.6%.

With `N#Cc1cc([N+](=O)[O-])ccc1NC(=O)COC(=O)c1cnccn1`, the activation was 10.8%.

For `CC1(C)C(C=C(Cl)Cl)C1C(=O)NC(O)C(=O)c1ccccc1` (centres undefined), the activation is -1.26%.

As to `Cc1cc2oc3ccc(NCCC4CCCN4C)cc3c(=O)c2cc1C` (centres undefined), the activation is 2.97%.

In the case of `CCN(CC)C(=O)C(=O)Nc1cccc(Br)c1`, the activation is 4.98%.

For `CCOC(=O)c1cc2c(=O)[nH]c(C(Cl)(Cl)Cl)nc2o1`, the activation is -0.93%.

Consider `COc1ccc(C2OCC3(CO2)SC(=O)NC3=O)cc1OC` (centres undefined), for which the activation was 3.57%.

With `CCCCOc1ccc(C(=O)NCC(=O)OCC(=O)N2CCN(S(=O)(=O)c3ccc(C)cc3C)CC2)cc1`, the activation was 0.36%.

Consider `COc1ccc(C(=O)Nc2ccccc2C(=O)N/N=C/c2ccccc2OC)cc1`, for which the activation was 103% (active).

As to `O=C(CSc1nc(O)c(Cc2ccccc2)c(=O)[nH]1)Nc1nc2c(s1)CCCC2`, the activation was 1.1%.

With `COCCCn1c(SCc2cccc(OC)c2)nc2cc(OC)c(OC)cc2c1=N`, the activation is 11.1%.

`O=C(CCC(=O)c1cccs1)Nc1nc2ccccc2s1`: the activation was 38%.

On to `Cc1ccc(-c2csc(-c3cc(C)on3)n2)cc1`, for which the activation is -2.07%.

Turning to `Cc1cc(O)c(Sc2ccccc2)c(=O)o1`, the activation is 0.97%.

For the compound `Cc1cc(SCC(=O)NCCN2C(=O)CSC2=O)nc2ccccc12`, the activation is 55.3% (active).

With `O=[N+]([O-])c1cccc(C2=NCCS2)c1`, the activation is 0.6%.

As to `CC(C)Cc1nnc(NC(=O)CCC(=O)Nc2ccc3cn[nH]c3c2)s1`, the activation was 24.7%.

As to `C[C@]12CC[C@H](O)CC1=CCC1C2CC[C@@]2(C)C1CC[C@@H]2NC(=O)CCC(=O)O` (some centres undefined), the activation is -0.38%.

As for `C=CCCC(=O)Nc1nc(C)c(-c2csc(Nc3ccc(Cl)cc3)n2)s1`, the activation is 56.6% (active).

Take `Cc1noc(C)c1S(=O)(=O)N(C)C[C@H]1Oc2ccc(NC(=O)C3CCCCC3)cc2C(=O)N([C@H](C)CO)C[C@@H]1C`: the activation is -1.72%.

As to `Cn1cccc1/C=N/NC(=O)c1ccc(OC(F)(F)C(F)F)cc1`, the activation was 3.37%.

As for `COc1ccc2nc3n(c(=O)c2c1)-c1ccc(Cl)cc1C(=O)NC3Cc1ccccc1` (centres undefined), the activation is 1.56%.

With `CCC(=O)Nc1sc(C(=O)Nc2ccccc2)c(C)c1C(=O)OC`, the activation is -2.8%.

Turning to `Cc1nn(C)cc1C(=O)NNC(=S)Nc1ccc(Cl)cc1`, the activation is 29.1%.

Turning to `CCc1noc(C)c1C(=O)Nc1nc2ccc(OC)cc2s1`, the activation is 1.93%.

In the case of `CC1CC(C)CN(C(=O)C2CC(=O)N(c3ccc(F)cc3)C2)C1` (centres undefined), the activation is -4.43%.

For `COc1cc(SC#N)ccc1N=Cc1c(C)[nH]n(-c2ccc(C)cc2)c1=O`, the activation was 71.7% (active).

Regarding `CCC1(c2ccccc2)NC(=O)N(CC(=O)Nc2ccccc2C(=O)NC2CCCC2)C1=O` (centres undefined), the activation is 1.57%.

For `COc1ccccc1NC(=O)C1=C(C)NC2=C(C(=O)CCC2)C1c1ccc(C)o1` (centres undefined), the activation was 102% (active).

As for `NC(=O)C1CCN(C(=O)COc2ccc3c4c(c(=O)oc3c2)CCC4)CC1`, the activation is -1.05%.

Regarding `Fc1ccc2cnc(-c3ccccc3)cc2c1`, the activation was 31.9%.

Regarding `Nc1c(NCCc2ccccc2)c2ccccc2oc1=O`, the activation was 67.9% (active).

Consider `CCc1ccc(C(=O)OCC(=O)NCC(F)(F)F)cc1`, for which the activation was 1.13%.

On to `COc1ccc(NC(=O)C(CC(C)C)NS(=O)(=O)c2ccc3c(c2)CCN3C(C)=O)cc1OC` (centres undefined), for which the activation is 1.37%.

Turning to `COc1cccc2sc(N(CCCN(C)C)C(=O)C(c3ccccc3)c3ccccc3)nc12`, the activation is -0.96%.

Consider `CSc1ccccc1-c1nnc(-c2ccc(Cl)cc2)o1`, for which the activation was 52.9% (active).

On to `COc1ccccc1CCNS(=O)(=O)c1cc2c3c(c1)C(C)C(=O)N3CCC2` (centres undefined), for which the activation is 4.39%.

`O=C(NCc1ccncc1)c1ccc(NS(=O)(=O)c2cccc([N+](=O)[O-])c2)cc1`: the activation is -0.44%.

In the case of `CCOC(=O)C1CCN(c2ncnc3c2c(-c2ccccc2)cn3-c2ccc(C)cc2)CC1`, the activation was -0.73%.

Take `COC(=O)c1ccc(/C=N/N2C(C)CCCC2C)cc1` (centres undefined): the activation was -0.9%.

Take `CSC1=N/C(=C\C=C\c2cccs2)C(=O)S1`: the activation was 8.97%.

With `COc1ccc(S(=O)(=O)N2CCC(C(=O)NCc3ccco3)CC2)cc1C`, the activation is 0.76%.
